Results on 6 molecules are retold here after ChEMBL document CHEMBL1961873, “Compounds: GSK PKIS; Assays: Nanosyn kinase panel” (2012).

In experiment [1] the target is T1, Tyrosine-protein kinase ITK/TSK (Homo sapiens) (UniProt Q08881).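 Further: values are mean percent inhibition of ITK from the GSK PKIS screen.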
T1 sequence (whole entry): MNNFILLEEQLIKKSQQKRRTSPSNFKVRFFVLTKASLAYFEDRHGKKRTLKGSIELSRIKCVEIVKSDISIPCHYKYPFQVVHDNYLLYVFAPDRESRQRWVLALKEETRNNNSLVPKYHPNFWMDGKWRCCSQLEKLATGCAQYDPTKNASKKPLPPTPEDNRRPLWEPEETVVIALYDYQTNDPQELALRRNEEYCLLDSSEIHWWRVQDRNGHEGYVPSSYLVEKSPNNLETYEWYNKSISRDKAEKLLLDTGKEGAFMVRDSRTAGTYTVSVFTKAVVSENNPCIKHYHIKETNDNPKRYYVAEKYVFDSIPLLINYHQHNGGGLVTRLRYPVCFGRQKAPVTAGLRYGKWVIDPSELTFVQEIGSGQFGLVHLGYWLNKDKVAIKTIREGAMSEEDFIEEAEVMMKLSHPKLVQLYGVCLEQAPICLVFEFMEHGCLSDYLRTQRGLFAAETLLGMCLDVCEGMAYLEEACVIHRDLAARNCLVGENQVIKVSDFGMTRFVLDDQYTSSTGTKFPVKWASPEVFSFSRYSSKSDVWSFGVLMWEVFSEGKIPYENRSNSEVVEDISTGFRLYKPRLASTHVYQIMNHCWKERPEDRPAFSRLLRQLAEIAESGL
Particulars: at 1 µM.

For experiment [2], the target named is Tyrosine-protein kinase JAK1 (Homo sapiens) (UniProt P23458). Particulars: at 0.1 µM.
Experiment [3] has the same target. Particulars: at 1 µM.
For experiment [4], the target named is Tyrosine-protein kinase JAK2 (Homo sapiens) (UniProt O60674). Particulars: at 0.1 µM.
Experiment [5] shares this target. Particulars: at 1 µM.
In experiment [6] the target is T2, Tyrosine-protein kinase JAK3 (Homo sapiens) (UniProt P52333).
T2 sequence (whole entry): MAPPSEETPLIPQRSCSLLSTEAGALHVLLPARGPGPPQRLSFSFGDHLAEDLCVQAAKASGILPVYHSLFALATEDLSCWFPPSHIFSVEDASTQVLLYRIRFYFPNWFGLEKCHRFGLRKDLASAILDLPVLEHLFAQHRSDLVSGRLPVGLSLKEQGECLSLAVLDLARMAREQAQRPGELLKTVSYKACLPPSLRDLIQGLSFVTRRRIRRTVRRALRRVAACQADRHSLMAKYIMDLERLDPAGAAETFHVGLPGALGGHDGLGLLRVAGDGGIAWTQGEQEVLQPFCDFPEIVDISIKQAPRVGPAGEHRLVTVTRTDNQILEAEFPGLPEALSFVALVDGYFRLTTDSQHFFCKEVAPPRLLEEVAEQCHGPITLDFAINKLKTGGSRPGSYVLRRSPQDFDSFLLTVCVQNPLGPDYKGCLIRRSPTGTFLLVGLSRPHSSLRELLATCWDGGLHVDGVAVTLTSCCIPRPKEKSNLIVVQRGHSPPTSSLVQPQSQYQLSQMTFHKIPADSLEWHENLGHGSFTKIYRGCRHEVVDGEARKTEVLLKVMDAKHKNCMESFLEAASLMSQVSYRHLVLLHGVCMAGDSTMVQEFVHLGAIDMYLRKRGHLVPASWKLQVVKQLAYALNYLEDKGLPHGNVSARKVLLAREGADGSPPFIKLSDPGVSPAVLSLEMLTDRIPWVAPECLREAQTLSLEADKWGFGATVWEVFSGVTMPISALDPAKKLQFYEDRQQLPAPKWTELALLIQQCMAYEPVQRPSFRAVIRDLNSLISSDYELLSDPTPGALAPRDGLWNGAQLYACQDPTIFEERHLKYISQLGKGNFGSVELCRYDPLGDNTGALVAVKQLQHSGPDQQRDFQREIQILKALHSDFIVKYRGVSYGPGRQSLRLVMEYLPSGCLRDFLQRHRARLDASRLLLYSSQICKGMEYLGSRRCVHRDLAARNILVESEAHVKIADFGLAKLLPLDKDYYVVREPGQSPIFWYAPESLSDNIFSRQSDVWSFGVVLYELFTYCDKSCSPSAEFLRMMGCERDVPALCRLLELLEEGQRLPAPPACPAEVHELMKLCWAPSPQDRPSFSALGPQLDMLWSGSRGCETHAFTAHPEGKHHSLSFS
Particulars: at 0.1 µM.

The target in experiment [7] is T2, Tyrosine-protein kinase JAK3 (Homo sapiens). Particulars: at 1 µM.
Experiment [8] has as its target Vascular endothelial growth factor receptor 2 (Homo sapiens) (UniProt P35968). Particulars: at 0.1 µM.
The target is the same in experiment [9]. Particulars: at 1 µM.
The target in experiment [10] is Mast/stem cell growth factor receptor Kit (Homo sapiens) (UniProt P10721). Particulars: at 0.1 µM.
The target is the same in experiment [11]. Particulars: at 1 µM.
In experiment [12] the test system is Mast/stem cell growth factor receptor Kit (Homo sapiens), P10721 [D816V]. Particulars: at 0.1 µM.
Experiment [13] shares this test system. Particulars: at 1 µM.
Experiment [14] deals with Mast/stem cell growth factor receptor Kit (Homo sapiens), P10721 [T670I]. Particulars: at 0.1 µM.
Experiment [15] shares this test system. Particulars: at 1 µM.
Experiment [16] concerns Mast/stem cell growth factor receptor Kit (Homo sapiens), P10721 [V560G]. Particulars: at 0.1 µM.
For experiment [17] the test system is unchanged. Particulars: at 1 µM.
Experiment [18] has as its target Tyrosine-protein kinase Lck (Homo sapiens) (UniProt P06239). Particulars: at 0.1 µM.
Experiment [19] has the same target. Particulars: at 1 µM.
The target in experiment [20] is Leukocyte tyrosine kinase receptor (Homo sapiens) (UniProt P29376). Particulars: at 0.1 µM.
Leukocyte tyrosine kinase receptor (Homo sapiens), sequence (P29376 whole entry): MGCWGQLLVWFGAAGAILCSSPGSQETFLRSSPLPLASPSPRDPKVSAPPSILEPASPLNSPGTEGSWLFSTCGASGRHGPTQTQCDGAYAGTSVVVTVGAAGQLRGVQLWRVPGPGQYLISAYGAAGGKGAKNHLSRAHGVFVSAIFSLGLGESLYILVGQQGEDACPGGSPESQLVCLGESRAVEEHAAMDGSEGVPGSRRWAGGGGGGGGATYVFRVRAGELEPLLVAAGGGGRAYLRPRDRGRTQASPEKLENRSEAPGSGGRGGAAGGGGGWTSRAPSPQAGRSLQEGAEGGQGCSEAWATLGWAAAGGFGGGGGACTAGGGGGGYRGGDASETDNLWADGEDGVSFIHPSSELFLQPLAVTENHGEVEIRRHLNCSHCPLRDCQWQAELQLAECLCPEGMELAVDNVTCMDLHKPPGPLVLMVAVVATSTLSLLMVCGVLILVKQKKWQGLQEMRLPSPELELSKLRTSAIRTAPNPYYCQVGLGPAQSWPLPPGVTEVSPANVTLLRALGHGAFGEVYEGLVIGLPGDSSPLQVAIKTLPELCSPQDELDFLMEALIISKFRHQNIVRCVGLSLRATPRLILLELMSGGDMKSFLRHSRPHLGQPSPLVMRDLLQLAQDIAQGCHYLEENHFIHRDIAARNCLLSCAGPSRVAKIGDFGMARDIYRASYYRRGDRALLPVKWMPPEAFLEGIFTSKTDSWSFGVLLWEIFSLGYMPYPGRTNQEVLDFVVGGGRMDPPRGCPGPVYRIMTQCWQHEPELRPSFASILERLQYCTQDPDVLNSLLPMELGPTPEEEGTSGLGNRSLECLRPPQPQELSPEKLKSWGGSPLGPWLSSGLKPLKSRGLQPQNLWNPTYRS

Mast/stem cell growth factor receptor Kit (Homo sapiens), P10721 [D816V], sequence (P10721 whole entry D816V): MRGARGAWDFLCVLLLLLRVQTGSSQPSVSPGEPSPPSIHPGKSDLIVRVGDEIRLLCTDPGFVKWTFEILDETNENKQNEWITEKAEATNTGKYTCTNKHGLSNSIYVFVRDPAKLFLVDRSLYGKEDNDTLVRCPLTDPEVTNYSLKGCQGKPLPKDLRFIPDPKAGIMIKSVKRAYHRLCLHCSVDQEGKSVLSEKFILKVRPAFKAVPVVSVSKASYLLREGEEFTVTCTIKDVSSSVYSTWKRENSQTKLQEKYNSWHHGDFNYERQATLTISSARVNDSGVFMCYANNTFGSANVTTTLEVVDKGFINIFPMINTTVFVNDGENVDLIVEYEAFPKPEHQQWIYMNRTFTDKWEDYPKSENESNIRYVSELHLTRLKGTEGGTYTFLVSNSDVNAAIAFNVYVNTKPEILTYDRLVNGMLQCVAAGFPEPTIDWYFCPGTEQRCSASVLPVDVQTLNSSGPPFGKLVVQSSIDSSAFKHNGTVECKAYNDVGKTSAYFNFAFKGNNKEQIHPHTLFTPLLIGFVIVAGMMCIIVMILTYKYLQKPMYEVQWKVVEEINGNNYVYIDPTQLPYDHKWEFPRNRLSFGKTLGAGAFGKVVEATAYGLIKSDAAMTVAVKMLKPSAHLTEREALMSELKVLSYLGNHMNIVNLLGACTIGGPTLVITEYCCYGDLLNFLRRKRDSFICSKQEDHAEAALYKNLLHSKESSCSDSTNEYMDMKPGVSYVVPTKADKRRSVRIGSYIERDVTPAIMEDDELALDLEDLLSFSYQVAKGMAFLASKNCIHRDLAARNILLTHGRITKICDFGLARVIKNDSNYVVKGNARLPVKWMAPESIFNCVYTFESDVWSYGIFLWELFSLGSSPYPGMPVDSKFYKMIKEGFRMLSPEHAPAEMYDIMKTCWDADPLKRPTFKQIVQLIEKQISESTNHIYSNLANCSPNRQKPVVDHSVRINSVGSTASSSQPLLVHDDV
Mast/stem cell growth factor receptor Kit (Homo sapiens), P10721 [V560G], sequence (P10721 whole entry V560G): as the sequence (P10721 whole entry D816V) above, with V560G, V816D counted along it
Tyrosine-protein kinase JAK2 (Homo sapiens), sequence (O60674 whole entry): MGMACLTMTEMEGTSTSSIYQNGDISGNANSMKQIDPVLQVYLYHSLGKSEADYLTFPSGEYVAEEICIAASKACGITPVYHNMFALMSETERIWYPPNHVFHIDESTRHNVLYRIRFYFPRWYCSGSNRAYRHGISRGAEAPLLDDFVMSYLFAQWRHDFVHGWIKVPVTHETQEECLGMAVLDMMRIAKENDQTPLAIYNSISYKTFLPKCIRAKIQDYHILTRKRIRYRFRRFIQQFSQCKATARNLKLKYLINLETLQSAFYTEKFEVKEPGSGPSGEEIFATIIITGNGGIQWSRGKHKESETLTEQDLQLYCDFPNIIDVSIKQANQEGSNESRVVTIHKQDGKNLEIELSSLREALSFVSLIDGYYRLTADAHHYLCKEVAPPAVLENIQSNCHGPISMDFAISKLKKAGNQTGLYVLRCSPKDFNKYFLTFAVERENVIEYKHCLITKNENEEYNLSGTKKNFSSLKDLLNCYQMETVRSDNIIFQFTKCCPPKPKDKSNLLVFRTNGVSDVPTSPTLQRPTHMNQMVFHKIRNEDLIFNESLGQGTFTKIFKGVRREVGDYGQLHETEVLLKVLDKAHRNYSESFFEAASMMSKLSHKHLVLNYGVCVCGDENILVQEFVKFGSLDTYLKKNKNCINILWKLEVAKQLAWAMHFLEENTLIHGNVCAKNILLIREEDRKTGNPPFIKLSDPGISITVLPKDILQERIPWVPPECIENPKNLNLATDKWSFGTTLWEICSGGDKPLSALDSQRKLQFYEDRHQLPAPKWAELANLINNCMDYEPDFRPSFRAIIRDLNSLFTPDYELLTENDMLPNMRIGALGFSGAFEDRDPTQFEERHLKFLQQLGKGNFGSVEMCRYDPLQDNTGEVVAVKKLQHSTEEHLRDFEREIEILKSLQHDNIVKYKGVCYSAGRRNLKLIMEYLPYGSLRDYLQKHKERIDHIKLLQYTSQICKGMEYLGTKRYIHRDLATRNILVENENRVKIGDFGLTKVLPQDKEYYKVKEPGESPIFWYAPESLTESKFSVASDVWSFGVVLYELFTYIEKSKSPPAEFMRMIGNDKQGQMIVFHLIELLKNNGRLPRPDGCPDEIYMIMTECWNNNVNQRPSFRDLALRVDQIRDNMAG
Mast/stem cell growth factor receptor Kit (Homo sapiens), sequence (P10721 whole entry): as the sequence (P10721 whole entry D816V) above, with V816D counted along it
Mast/stem cell growth factor receptor Kit (Homo sapiens), P10721 [T670I], sequence (P10721 whole entry T670I): as the sequence (P10721 whole entry D816V) above, with T670I, V816D counted along it
Tyrosine-protein kinase Lck (Homo sapiens), sequence (P06239 2-509 limits assumed): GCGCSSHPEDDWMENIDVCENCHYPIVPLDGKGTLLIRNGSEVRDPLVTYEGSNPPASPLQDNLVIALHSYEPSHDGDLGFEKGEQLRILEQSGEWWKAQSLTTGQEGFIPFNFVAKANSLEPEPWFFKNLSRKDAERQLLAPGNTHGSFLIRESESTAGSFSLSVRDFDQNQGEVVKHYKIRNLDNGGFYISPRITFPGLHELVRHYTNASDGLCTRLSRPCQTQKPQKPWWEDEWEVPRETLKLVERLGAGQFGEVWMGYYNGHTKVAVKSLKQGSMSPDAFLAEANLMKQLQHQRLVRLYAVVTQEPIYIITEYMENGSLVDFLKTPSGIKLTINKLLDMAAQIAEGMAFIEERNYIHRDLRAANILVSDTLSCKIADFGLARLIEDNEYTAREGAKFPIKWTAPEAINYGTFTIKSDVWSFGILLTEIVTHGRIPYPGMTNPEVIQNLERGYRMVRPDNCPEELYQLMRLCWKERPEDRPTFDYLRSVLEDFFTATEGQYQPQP
Vascular endothelial growth factor receptor 2 (Homo sapiens), sequence (P35968 whole entry): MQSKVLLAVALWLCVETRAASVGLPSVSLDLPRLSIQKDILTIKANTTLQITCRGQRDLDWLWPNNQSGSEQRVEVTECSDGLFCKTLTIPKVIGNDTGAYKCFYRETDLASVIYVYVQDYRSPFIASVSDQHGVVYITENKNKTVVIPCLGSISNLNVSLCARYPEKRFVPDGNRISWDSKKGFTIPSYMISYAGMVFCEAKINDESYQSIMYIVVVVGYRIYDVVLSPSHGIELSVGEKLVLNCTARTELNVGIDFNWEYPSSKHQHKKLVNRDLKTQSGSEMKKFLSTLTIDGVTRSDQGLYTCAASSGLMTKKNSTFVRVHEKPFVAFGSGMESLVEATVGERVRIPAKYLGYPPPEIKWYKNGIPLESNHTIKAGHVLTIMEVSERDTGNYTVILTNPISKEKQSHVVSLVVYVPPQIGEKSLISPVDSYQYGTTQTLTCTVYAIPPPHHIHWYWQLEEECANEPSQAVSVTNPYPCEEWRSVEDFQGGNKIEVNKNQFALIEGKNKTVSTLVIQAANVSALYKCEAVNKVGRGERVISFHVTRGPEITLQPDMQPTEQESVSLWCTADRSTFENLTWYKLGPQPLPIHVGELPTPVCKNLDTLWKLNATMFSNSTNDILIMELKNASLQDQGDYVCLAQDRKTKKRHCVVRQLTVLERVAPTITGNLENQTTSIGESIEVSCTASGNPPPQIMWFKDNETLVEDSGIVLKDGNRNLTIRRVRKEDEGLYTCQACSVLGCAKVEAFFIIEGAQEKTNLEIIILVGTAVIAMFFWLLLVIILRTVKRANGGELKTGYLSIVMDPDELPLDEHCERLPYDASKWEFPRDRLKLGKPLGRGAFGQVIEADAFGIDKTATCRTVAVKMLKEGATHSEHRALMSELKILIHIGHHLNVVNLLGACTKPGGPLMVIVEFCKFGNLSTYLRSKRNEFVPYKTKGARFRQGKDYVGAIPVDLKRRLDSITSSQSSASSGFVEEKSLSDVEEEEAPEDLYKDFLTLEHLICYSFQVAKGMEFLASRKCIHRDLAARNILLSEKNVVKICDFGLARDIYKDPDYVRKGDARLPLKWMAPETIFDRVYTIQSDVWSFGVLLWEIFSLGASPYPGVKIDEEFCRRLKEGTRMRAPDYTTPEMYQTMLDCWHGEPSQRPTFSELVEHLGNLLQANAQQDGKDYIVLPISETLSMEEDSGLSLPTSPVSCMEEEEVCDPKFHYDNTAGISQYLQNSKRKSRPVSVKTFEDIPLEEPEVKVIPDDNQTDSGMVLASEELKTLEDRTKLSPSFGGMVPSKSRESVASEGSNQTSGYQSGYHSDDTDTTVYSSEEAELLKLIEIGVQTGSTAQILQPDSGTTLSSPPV

In the case of `COC(=O)Nc1nc2ccc(Oc3ccc(NC(=O)Nc4cc(C(F)(F)F)ccc4F)cc3)cc2s1`, the inhibition – broadly, the drop in the measured response relative to a control, in per cent – in experiment [1] is 2.72%; in experiment [2], 0.07%; in experiment [3] it was 9.06%; in experiment [4] it was 1.98%; in experiment [5] it was 7.31%; in experiment [6], -0.26%. The inhibition in experiment [7] was 0.75%; in experiment [8], 69.8%; in experiment [9], 85.1%; in [10] it was 17.9%; in experiment [11], 73.9%; in experiment [12], -1.16%. Moreover, the inhibition in [13] was -0.29%; in [14] it was 14.4%; in experiment [15], 46.7%; in experiment [16], 19.8%; in experiment [17] it was 73.7%; in experiment [18] it was 15.2%. Besides, the inhibition in [19] was 47.1%; in experiment [20] it was 1.83%.

`CS(=O)(=O)Nc1ccc(-c2ccc3c(NC(=O)C4CC4)n[nH]c3c2)cc1`: the inhibition was 4.27% in experiment [1]; 2.35% in experiment [2]; -1.13% in experiment [3]; 1.06% in [4]; 2.88% in experiment [5]; -0.85% in experiment [6]. The inhibition in [7] stood at 1.11%; in experiment [8], 4.26%; in experiment [9], 9.88%; in experiment [10], 1.72%; in experiment [11], 6.32%; in experiment [12] it was 2.91%. Also, the inhibition in [13] was found to be 2.86%; in [14] it was 1.55%; in [15], 1.56%; in [16], 0.02%; in [17] it was 0.94%; in experiment [18], 2.88%. Also, the values for the inhibition in experiment [19] and in experiment [20] were 8.63% and 4.21%, respectively.

Turning to `COc1cccc(-n2ncc3c(N/N=C/c4ccc(C(=O)NCCN(C)C)cc4)ncnc32)c1`, the inhibition amounted to 8.64% in experiment [1]; 4.89% in [2]; 18.1% in [3]; 2.63% in experiment [4]; 14.1% in [5]; 0.22% in experiment [6]. Besides, the inhibition in experiment [7] was 15.4%; in experiment [8], 43.6%; in experiment [9], 68.7%; in [10] it was 15.5%; in [11], 65.8%; in [12] it was 7.1%. The inhibition in experiment [13] was determined as 15%; in experiment [14] it was 6.62%; in experiment [15] it was 52.3%; in experiment [16], 2.06%; in experiment [17] it was 5.99%; in experiment [18], 72.9%. For the same molecule, the inhibition in experiment [19] came to 94.4%; in [20], 2.24%.

For the molecule `CN1CCC(n2cnc(-c3ccc(F)cc3)c2-c2ccnc(NCCO)n2)CC1`, the inhibition in [1] is 2.24%; in [2] it was 4.93%; in experiment [3], 7.32%; in experiment [4], 0.46%; in experiment [5], 1.42%; in experiment [6] it was -2.19%. For the same molecule, the inhibition in experiment [7] is -0.11%; in [8], 5.3%; in [9] it was 9.32%; in experiment [10], 4.45%; in experiment [11], 10.7%; in experiment [12], 1.99%. In addition, the inhibition was 7.69% in experiment [13]; 3.05% in [14]; 6.22% in experiment [15]; -1.29% in experiment [16]; -0.38% in experiment [17]; 2% in [18]. The inhibition in experiment [19] is 1.46%; in experiment [20], 4.62%.

As for `CCN1CCC(C(=O)Nc2n[nH]c3nnc(-c4cccc(F)c4F)cc23)CC1`, the inhibition was 0.88% in experiment [1]; 1.68% in [2]; -1.21% in experiment [3]; -0.5% in experiment [4]; -0.03% in experiment [5]; 0.12% in experiment [6]. The inhibition in experiment [7] is 1.09%; in [8], 1.67%; in experiment [9], 4.26%; in experiment [10] it was 1.8%; in experiment [11], 2.87%; in experiment [12] it was -0.19%. Also, the inhibition in [13] is -1.53%; in experiment [14], 3.1%; in experiment [15], -0.26%; in experiment [16] it was 0.02%; in [17], 3.46%; in [18], -0.07%. Also, the inhibition in [19] was 2.23%; in experiment [20], -0.09%.

For the molecule `Cc1c2ccc(N(C)c3ccnc(Nc4cccc(S(N)(=O)=O)c4)n3)cc2nn1C`, the inhibition in experiment [1] was 2.14%; in experiment [2] it was 1.56%; in experiment [3] it was 9.69%; in experiment [4] it was 2.02%; in experiment [5], 6.46%; in [6] it was -4.75%. Further, the inhibition in experiment [7] came to 0.05%; in experiment [8], 76.4%; in [9], 73%; in experiment [10], 92.6%; in experiment [11] it was 98%; in experiment [12], 2.85%. The inhibition in experiment [13] was determined as 5.89%; in [14] it was 22%; in [15], 81.1%; in [16] it was 69.9%; in experiment [17] it was 80.3%; in [18], 20.3%. In addition, the inhibition came out at 66.6% in [19] and 4.98% in [20].
